Screens as filed in PubChem.
This is a sample that favours compounds with a hit; in the whole collection about 1.8% have one here.
rTrxR1 inhibitor: qHTS Assay for Inhibitors of Mammalian Selenoprotein Thioredoxin Reductase 1 (TrxR1): qHTS; Thioredoxin reductase 1, cytoplasmic (Rattus norvegicus), O89049; recombinant rTrxR1, NADPH fluorescence consumption, selenite substrate; Potency, µM (titrated, usually from 114 µM), for the others: top-dose activity change, negative = inhibition, actives largely listed as inhibitors; 390,000 compounds, 1% hits; AID 588453, 2011; further: on the % scale 0 is the no-effect control and ±100 the full control effect; nearly all actives have a fitted effect of over 65% in size
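Rat TrxR1 (90 nM in the dispensed reagent) was pre-reduced with 400 uM NADPH for 5 min at room temperature, then incubated with compound for 15 min. After 400 uM selenite was added, NADPH fluorescence (Ex 340/Em 450 nm) was followed for 8 min.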
Vif-A3G inh: qHTS for Inhibitors of Vif-A3G Interactions: qHTS; HeLa A3G-eYFP + Vif (tagged APOBEC3G with the HIV-1 protein that degrades it), YFP fluorescence, overnight; DNA dC->dU-editing enzyme APOBEC-3G (Homo sapiens), Q9HC16; AID 602310, 2012; Potency, µM (top dose mostly 46.1 µM), without a hit: at the top dose activity, negative = active, usual class: inhibitors; 410,000 compounds, 0.076% hits; further: on the % scale 0 is the no-effect control and ±100 the full control effect; nearly all actives have a fitted effect of over 60% in size
Target sequence (Q9HC16 whole entry, looked up): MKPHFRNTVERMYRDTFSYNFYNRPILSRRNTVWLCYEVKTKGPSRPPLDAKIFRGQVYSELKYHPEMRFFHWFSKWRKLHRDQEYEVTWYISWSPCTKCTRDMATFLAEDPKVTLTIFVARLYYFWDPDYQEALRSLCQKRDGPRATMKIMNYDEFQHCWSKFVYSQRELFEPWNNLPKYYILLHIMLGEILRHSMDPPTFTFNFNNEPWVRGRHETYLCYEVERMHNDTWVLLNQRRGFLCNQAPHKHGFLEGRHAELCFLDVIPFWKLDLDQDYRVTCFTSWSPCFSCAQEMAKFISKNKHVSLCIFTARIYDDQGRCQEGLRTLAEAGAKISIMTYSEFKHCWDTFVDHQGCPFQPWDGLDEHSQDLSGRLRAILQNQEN
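Read-out is eYFP fluorescence (Ex 488/Em 500-530) from Vif-expressing HeLa A3G-eYFP cells; more signal means A3G escaped Vif-mediated degradation. Cells plated overnight, compound pinned in, incubated overnight at 37 deg C.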
TrxR1 substrate: qHTS Assay for Substrates of Mammalian Selenoprotein Thioredoxin Reductase 1 (TrxR1): qHTS; 390,000 compounds, 0.01% hits; Potency, µM (series often up to 114 µM), for the others: at the top dose activity change, negative = substrate turnover; purified TrxR1 substrate turnover, NADPH consumption readout; further: on the % scale 0 is the no-effect control and ±100 the full control effect; nearly all actives have a fitted effect of over 50% in size
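Rat TrxR1, dispensed at 90 nM, was prereduced with 400 uM NADPH (final) for 5 min at ~22 deg C, then incubated with compound 15 min before 400 uM selenite. A first-read NADPH fluorescence drop versus no-compound background flagged substrates.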
VDR inhibitor: Inhibitors of the vitamin D receptor (VDR): qHTS | Vitamin D3 receptor (Homo sapiens), P11473 | VDR-SRC2-3 peptide fluorescence polarization, 2 h | Potency, µM, inactives show max response, negative = inhibition, most hits filed as inhibitors | 400,000 compounds, 0.93% hits | AID 504847, 2011; further: on the % scale 0 is the no-effect control and ±100 the full control effect
Target sequence (P11473 whole entry, looked up): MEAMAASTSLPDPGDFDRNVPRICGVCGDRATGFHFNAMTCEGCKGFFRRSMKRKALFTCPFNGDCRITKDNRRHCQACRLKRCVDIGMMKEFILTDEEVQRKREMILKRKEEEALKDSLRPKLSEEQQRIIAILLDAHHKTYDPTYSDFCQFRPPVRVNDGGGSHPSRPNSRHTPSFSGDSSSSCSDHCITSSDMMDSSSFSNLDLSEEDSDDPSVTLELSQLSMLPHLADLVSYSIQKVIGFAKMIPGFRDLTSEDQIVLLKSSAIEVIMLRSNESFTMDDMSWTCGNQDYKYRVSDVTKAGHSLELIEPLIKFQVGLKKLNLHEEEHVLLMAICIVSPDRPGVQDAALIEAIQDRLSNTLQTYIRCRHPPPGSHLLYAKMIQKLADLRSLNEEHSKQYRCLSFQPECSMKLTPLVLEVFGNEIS
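Reagent solutions, kept cold and dark, are dispensed first; compounds are then pinned in at 23 nl, plates briefly spun, and incubated 2 h at ambient temperature. Inhibition of VDR–SRC2-3 peptide binding is read by fluorescence polarization.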
Vif-APOBEC3F blk: qHTS for Inhibitors of Vif-A3F Interactions: qHTS. Potency, µM (titrated, usually from 46.1 µM), for the others: at the highest dose activity, negative = active. AID 602313, 2012. 390,000 compounds, 0.2% hits. HeLa A3F-eYFP + Vif (tagged APOBEC3F with the HIV-1 protein that degrades it), YFP fluorescence increase; further: % of control where 0% means no effect; nearly all actives have a fitted effect of over 65% in size
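HeLa cells stably expressing Vif plus C-terminally eYFP-tagged A3F were seeded, incubated overnight at 37 deg C, dosed with compound, incubated overnight again at 37 deg C. Yellow fluorescence (Ex 488/Em 500-530) reported blocked Vif-mediated A3F-eYFP degradation.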
An asterisk follows results filed as active; ? = inconclusive; · = no result given; ! = not active in a repeat; [ ] = remark or other dose. The call rests on the fitted dose curve; in most records, active means well fitted curve in the direction sought with a large enough effect; inconclusive means small, poorly fitted or top-dose-only effect, or another doubt; inactive means no such curve, though single readings can be large; an effect the other way counts as inactive or inconclusive. Potency means the concentration at half of the fitted maximal effect.

SMILES	rTrxR1 inhibitor	Vif-A3G inh	TrxR1 substrate	VDR inhibitor	Vif-APOBEC3F blk
O=C(COC(=O)CNC(=O)C1CCCCC1)NC1CCCC1	16.4%	-1.7%	6.6%	7.9%	·
CC[N+](C)(C(=O)O)/C(=C\c1ccccc1)c1ccnc2ccccc12 (centres undefined)	-0.8%	11.2µM*	-8.1%	·	·
CC1=NOC(=O)/C1=C/c1ccc(O)cc1	?	-9.8%	0.6%[57.1 µM]	?	-3.0%
CCOc1ccc(C(C)NC(=S)NC2CCCCC2)cc1OCC (centres undefined)	8.8%[57.1 µM]	0.7%	8.1%[57.1 µM]	-11.0%	?
CC1(C)CCC(C)(C)c2cc(C(=O)Nc3ccc(C(=O)O)cc3)ccc21	·	·	·	79.4µM*!	·
Cc1cc[n+](CCC2CCCCC2)cc1	20.7%	3.1%	6.5%	·	·
COc1ccccc1/C=C/c1nc(C#N)c(NCc2ccccc2)o1	66.1%	·	159.8%	15.1%	·
COc1ccc(N=C2S/C(=C\c3ccc(OC(C)C(=O)O)c(OC)c3)C(=O)N2CCc2c[nH]c3ccccc23)cc1 (centres undefined)	0.6%	3.1%	-4.1%	39.8µM*	?
CCOCCCN1C(=O)CN(C2CCCCCC2)C(=O)C1c1ccc(OC(C)C)c(OC)c1 (centres undefined)	20.1%[57.1 µM]	3.9%	4.0%[57.1 µM]	6.8%	-5.6%
CC(C)S(=O)(=O)c1oc(-c2cccs2)nc1S(=O)(=O)c1ccc(F)cc1	0.708µM*	-17.8%	29.0%	?	0.7%
Cc1cccc(N2C(=O)C=CC2=O)c1	-80.0%[57.1 µM]	-4.0%	9.3%[57.1 µM]	50.1µM*	-20.2%
O=S(=O)(c1ccc(F)cc1)N1CCN(c2nc(-c3cccs3)nc3ccccc23)CC1	14.7%	2.1%	13.8%	-16.1%	·
CCc1c2c(nc3ccc(OC)cc13)-c1nc3ccccc3c(=O)n1C2	49.8%[57.1 µM]	1.5%	60.1%	1.1%	·
O=C1[C@H](Cc2ccccc2)NC/C=C\C[C@@H](c2ccco2)N1Cc1ccccc1	11.9%	-3.9%	2.6%	·	·
Cc1sc2ccccc2[n+]1CC(=O)O	25.1%	0.0%	-3.8%	22.4µM*	1.6%
O=C1/C(=C/c2ccc(N3CCOCC3)o2)SC(=Nc2ccccc2)N1CCc1c[nH]c2ccccc12	10µM*	-34.1%	-6.3%	79.4µM*	?
O=C(/C=C/c1ccco1)N1CCN(c2ncccn2)CC1	39.8µM*	0.2%	-9.1%	-17.1%	-9.1%
COc1ccccc1C(=O)Nc1ccc(-c2cc(C(F)(F)F)nn2-c2ccccc2)cc1	43.3%[11.4 µM]	-14.4%	12.6%	7.5%	-2.5%
CC1CCN(C(=O)Nc2ccc3nc(-c4ccco4)c(-c4ccco4)nc3c2)CC1	3.98µM*	-13.3%	-15.1%	?	·
CC(=O)Nc1nc(C)c(-c2csc(Nc3ccc(O)cc3)n2)s1	-23.0%	?	-10.1%	89.1µM*	-5.7%
Cc1csc(NC(=O)/C=C/c2ccc(C)o2)n1	?	-0.4%	-2.4%	-11.4%	-14.3%
Oc1[nH]c2ccccc2c1N=Nc1ccccc1	22.7%[0.0914 µM]	?	1.7%	32.8%	25.1µM*
O=[N+]([O-])c1cnc(Sc2ccncn2)s1	?	-17.4%	-10.9%	22.4µM*	2.4%
Cc1ccc(S(=O)(=O)CCC(=O)Nc2cc(Cl)ccc2-n2cncn2)cc1	12.6µM*	-3.6%	5.1%	-10.3%	-1.3%
CCCOC(=O)c1cc(-c2ccc(C=O)o2)ccc1Cl	18.4%	-14.4%	9.6%	-25.0%	?
SMILES	rTrxR1 inhibitor	Vif-A3G inh	TrxR1 substrate	VDR inhibitor	Vif-APOBEC3F blk
CN(C)c1ccc(CCc2ccnc3ccccc23)cc1	15.3%	3.1%	-3.6%	·	·
CCOC(=O)c1cc2c(=O)n3ccccc3nc2n(Cc2ccco2)c1=NC(=O)c1cccc(C)c1	?	-2.3%	41.9%	-18.2%	?
Cc1cc(C)nc(SCc2cc(=O)c(OC(=O)c3ccco3)co2)n1	20.6%	1.3%	13.8%	-3.7%	-2.8%
CCN1CCN(Cc2c(O)ccc3c2O/C(=C\C=C\c2ccccc2)C3=O)CC1	14.0%	-5.8%	7.1%[11.4 µM]	-9.4%	?
CN1C(=O)/C(=C\C(=O)c2cccs2)c2ccccc21	-23.4%[57.1 µM]	-4.3%	0.3%[57.1 µM]	28.2µM*	-3.7%
Oc1cccc(/C=N/n2c(C3CCCCC3)n[nH]c2=S)c1	-19.9%[57.1 µM]	-1.5%	6.7%[57.1 µM]	-1.9%	-5.2%
Cc1ccc(C(=O)CSc2nc3cc(S(=O)(=O)N4CCOCC4)ccc3o2)cc1	-12.2%[57.1 µM]	-1.0%	-4.6%	-3.7%	-11.9%
CSc1oc(-c2ccc(F)cc2)nc1S(=O)(=O)c1ccccc1	12.5%	-1.3%	-3.7%	27.7%	0.5%
Cc1sc(-c2cc3c([nH]c2=O)CC(c2ccccc2)CC3=O)nc1-c1ccc(Cl)cc1 (centres undefined)	-1.9%	10µM*	0.9%	-13.8%	12.6µM*
NC(=O)c1c(NC(=O)c2noc3c2CCCC3)sc2c1CCCC2	7.7%	4.9%	13.3%	50.1µM*	-2.2%
COc1cccc(Cn2c(=O)cnc3cnc(Oc4ccccc4)nc32)c1	·	·	·	-12.3%	·
C/C(CCc1oc2ccc(Cl)cc2c1-c1ccc(C)o1)=N\O	10µM*	-7.5%	-5.0%	-1.1%	·
COc1cc(/C=C2\SC(=S)N(NC(=O)c3ccc(O)c(OC)c3)C2=O)ccc1O	-1.5%	-18.6%	-7.7%	4.9%	10µM*
Cc1ccc(C)n1-c1ccc(C(=O)NCc2ccncc2)cc1	44.7µM*	1.0%	0.5%	11.8%	0.1%
Cc1ccc2nc(NCc3ccccc3Cl)c3nnnn3c2c1	16.1%	-0.4%	23.4%	-7.7%	?
CSc1ccc(/C=C/c2ccnc3ccccc23)cc1	19.0%[0.0914 µM]	1.5%	12.5%[0.0914 µM]	·	·
CCOC(=O)C1=C(C)N=c2s/c(=C\c3ccc(OCC(=O)O)cc3)c(=O)n2C1c1ccccc1OC (centres undefined)	-6.8%	0.2%	-16.4%	?	-23.6%
COc1ccccc1CNc1ccnc(-c2ccc(N(C)C)cc2)n1	·	·	·	-12.9%	·
O=C(Cc1ccccc1)Nc1sc2c(c1C(=O)Nc1ccc(Br)cc1)CCCC2	34.8%	6.6%	20.2%	-26.9%	1.8%
COc1ccc(N2C(S)=C(C#N)C(=O)NC2c2ccc(OC)c(OC)c2)cc1 (centres undefined)	-15.7%	4.6%	4.5%	39.8µM*	-16.1%
CCOc1ccc(C(c2c(O)cc(C)n(CCOC)c2=O)N2CCN(c3ccccc3)CC2)cc1 (centres undefined)	11.2µM*	-0.2%	8.1%[57.1 µM]	?	5.6%
COc1ccc(-c2c(-c3ccc4c(c3)OCO4)noc2-c2ccsc2)cn1	18.1%	2.8%	1.3%	·	·
